Assay results: PubChem BioAssay
For part of these data: Results with a measured potency or affinity are listed apart. Active and inactive are the calls of the source.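 How the source made its calls, unless noted: active means dose-response curve with midpoint inside the tested range, moderate steepness, significant amplitude and little compound fluorescence or bead-attachment interference; inactive means the rest.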

Experiments:
[1] = target: Cell division control protein 42 homolog (Homo sapiens) (UniProt P60953); assay: activated mutant Cdc42 GTP-binding inhibitors, dose response, biochemical, multiplex bead flow cytometry, Bodipy-FL-GTP (AID 1333;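 active means fitted half-maximal concentration within the tested dose range, moderate curve steepness, a statistically real signal drop, and little compound fluorescence or tag-binding interference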)
Sequence of Cell division control protein 42 homolog (Homo sapiens) (P60953 whole entry, looked up): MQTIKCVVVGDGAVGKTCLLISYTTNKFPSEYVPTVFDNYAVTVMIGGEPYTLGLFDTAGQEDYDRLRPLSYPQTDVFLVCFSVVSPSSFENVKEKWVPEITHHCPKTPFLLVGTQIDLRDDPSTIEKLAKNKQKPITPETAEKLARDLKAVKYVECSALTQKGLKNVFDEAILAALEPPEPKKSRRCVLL

[2] = target: Cell division control protein 42 homolog (Homo sapiens) (UniProt P60953); assay: wildtype Cdc42 GTP-binding inhibitors, dose response, biochemical, multiplex bead flow cytometry, Bodipy-FL-GTP (AID 1334;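 active means fitted half-maximal concentration within the tested range, moderate curve steepness, significant signal drop, and little compound fluorescence or bead-linkage interference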); settings: bead-based flow cytometry, Bodipy-FL-GTP binding to GST-Cdc42; at 100 µM (top of the series) unless noted
[3] = target: GTPase HRas (Homo sapiens) (UniProt P01112); assay: inhibitors of GTP binding to wildtype Ras, dose response, biochemical, multiplex bead flow cytometry (AID 1335;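 active means fitted half-maximal concentration within 10 nM to 100 µM, steepness 0.5 to 2, significant signal drop, low assay interference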); settings: bead-based flow cytometry, Bodipy-GTP binding to GST-Ras; at 100 µM (top of the series) unless noted
Sequence of GTPase HRas (Homo sapiens) (P01112 whole entry, looked up): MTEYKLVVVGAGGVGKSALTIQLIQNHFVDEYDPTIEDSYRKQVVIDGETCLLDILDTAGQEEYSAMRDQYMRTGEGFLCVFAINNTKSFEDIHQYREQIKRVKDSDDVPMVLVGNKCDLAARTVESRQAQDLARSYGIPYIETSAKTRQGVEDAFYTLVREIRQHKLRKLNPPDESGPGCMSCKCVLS

[4] = test system: Ras-related protein Rab-7a (dog), GTP binding; assay: Rab7 GTP binding inhibitors, potency, dose response, biochemical, wildtype, multiplex bead flow cytometry (AID 1336; call rule not given here)
[5] = target: Ras-related C3 botulinum toxin substrate 1 (Homo sapiens) (UniProt P63000); assay: wildtype Rac1 GTP binding inhibitors, dose response, biochemical, multiplex bead flow cytometry (AID 1340;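 active means dose curve with midpoint inside tested range, moderate steepness, plateau gap beyond fit error, low compound glow and bead-link interference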); settings: GST-Rac1 beads, Bodipy-FL-GTP binding; at 100 µM (top of the series) unless noted
[6] = target: GTPase HRas (Homo sapiens) (UniProt P01112); assay: activated Ras mutant GTP binding inhibitors, dose response, biochemical, multiplex bead flow cytometry (AID 1341);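 further: GST-tagged constitutively activated Ras mutant immobilized on beads and multiplexed with other GTPases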

SMILES | outcome [1] | fluorescence, percent of control (lower = inhibition) [2] [%] | GTP binding, percent of control [3] [%] | outcome [4] | GTP binding signal, raw median fluorescence (lower = inhibition) (MCF (arbitrary fluorescence units)) [5] | outcome [6]
COc1ccc(OCc2oc3ccc(OC)cc3c2C(=O)O)cc1 | inactive | 53.9 | 82.7 | inactive | 28.2 | inactive
Cc1c(C(=O)N/N=C/c2ccc(O)c(Br)c2)sc(N)c1C#N | inactive | 27.1 | 64.7 | inactive | 151 | inactive
COc1cc(C(=S)NCc2ccccc2)cc(Br)c1O | inactive | 23.5 | 56.3 | inactive | 246 | inactive
COc1cc(/C=N\NC(=O)CNC(=O)C2COc3ccccc3O2)ccc1O (configuration not stated) | inactive | 51.5 | 62.3 | inactive | 191 | inactive
CCOC(=O)c1cccnc1SCCc1ccccc1 | inactive | 125 | 155 | inactive | 95.5 | inactive
Cc1ccccc1Nc1cc(C(=O)O)c2ccccc2n1 | inactive | 62.2 | 86.6 | inactive | 32.7 | inactive
c1ccc(-c2onc3c2CCCC3)cc1 | inactive | 97.3 | 144 | inactive | 192 | inactive
CO/N=C/NC(=O)NOCc1ncc(C(F)(F)F)cc1Cl | inactive | 38.1 | 86.2 | inactive | 295 | inactive
CCC(=O)c1ccc(OCC(=O)O)c(OC)c1 | inactive | 46.1 | 121 | inactive | 64.7 | inactive
COC(=O)c1cn(CCOc2ccc(C)cc2)c2ccccc12 | inactive | 37 | 84.4 | inactive | 175 | inactive
Cc1nnc(SCC(=O)N2CCOCC2)c2ccccc12 | inactive | 49.3 | 61.1 | inactive | 192 | inactive
CCOC(=O)CNC(=O)c1cccnc1SCCc1ccccc1 | inactive | 46.7 | 125 | inactive | 65 | inactive
CNC(=S)N=Nc1c(O)[nH]c2ccccc12 | inactive | 36.2 | 47 | inactive | 128 | inactive
COc1ccc(/C=C2/N=C(SCC(=O)Nc3cc(C)on3)N(c3ccccc3)C2=O)cc1 | inactive | 41.3 | 54.1 | inactive | 177 | inactive
O=C(CN1C(=O)C2C3c4ccccc4C(c4ccccc43)C2C1=O)Nc1cccc(C(=O)O)c1 (configuration not stated) | inactive | 46.1 | 58.8 | inactive | 165 | inactive
O=C(O)c1ccccc1OCc1ccccc1Br | inactive | 84.6 | 98 | inactive | 65.5 | inactive
Cc1ccc(OCc2ccc(C(=O)O)o2)cc1C | inactive | 61.7 | 90.6 | inactive | 34.8 | inactive
Oc1ccc(/C=N/NC(=S)N/N=C/c2ccc(O)cc2)cc1 | inactive | 45 | 88.4 | inactive | 177 | inactive
Cc1ccc(-c2noc(CN3C(C)CCCC3C)n2)cc1 (configuration not stated) | inactive | 51.1 | 62.9 | inactive | 216 | inactive

SMILES | outcome [1] | fluorescence, percent of control (lower = inhibition) [2] [%] | GTP binding, percent of control [3] [%] | outcome [4] | GTP binding signal, raw median fluorescence (lower = inhibition) (MCF (arbitrary fluorescence units)) [5] | outcome [6]
CCN(CC)c1ccc(/C=C(\C#N)c2nc(-c3cccs3)c(NC(C)=O)s2)cc1 | inactive | 99.5 | 114 | inactive | 0 | inactive
N#Cc1c2c(c(-c3ccccc3Cl)[nH]c1=S)CCCC2 | inactive | 28.8 | 78.4 | inactive | 248 | inactive
Cc1ccc(/C=N/N(C)C2=NS(=O)(=O)c3ccccc32)o1 | inactive | 27.1 | 57.3 | inactive | 132 | inactive
O=C(O)c1cc(N2N=C(C(F)(F)F)/C(=C/C=C/c3ccco3)C2=O)ccc1Cl | inactive | 22.4 | 69.8 | inactive | 174 | inactive
CCOC(=O)C1=NN(c2ccc(C)cc2)CC1C(=O)OC (configuration not stated) | inactive | 41.5 | 86.3 | inactive | 244 | inactive
COc1cccc2c(SCC(=O)N/N=C/c3ccc(O)c(O)c3)cc(C)nc12 | inactive | 27.5 | 60.2 | inactive | 119 | inactive
COc1cc2nc(=S)n(CCCN3CCOCC3)c(N)c2cc1OC | inactive | 38.1 | 79.4 | inactive | 151 | inactive
Cc1ccc(C)c(OCCSc2nc3ccccc3n2CC(=O)O)c1 | inactive | 59.6 | 88.1 | inactive | 29.2 | inactive
COc1cc2[nH]c(=S)nc(NCc3cccs3)c2cc1OC | inactive | 29.5 | 67.6 | inactive | 161 | inactive
O=C(C#Cc1ccccc1)c1ccc([N+](=O)[O-])cc1 | inactive | 25.5 | 74.2 | inactive | 264 | inactive
Cc1no[n+]([O-])c1COc1cccc(/C=C2\N=C(c3ccccc3)OC2=O)c1 | inactive | 46.6 | 60.8 | inactive | 184 | inactive
CCOC(=O)c1cnc2c(C#N)cnn2c1N | inactive | 33.6 | 72.1 | inactive | 167 | inactive
CC(C)c1ccc(C(=O)NC2=NCCS2)cc1 | inactive | 50.5 | 62.6 | inactive | 204 | inactive
Cc1cc(-c2nnc3n2N=C(c2ccc(-c4ccccc4)cc2)CS3)n[nH]1 | inactive | 31.3 | 72.4 | inactive | 172 | inactive
O=C1c2ccccc2-n2c1nc1ccccc1c2=O | inactive | 35.1 | 78.8 | inactive | 204 | inactive
Nc1[nH]c(=S)nc2nc(-c3ccccc3)c(-c3ccccc3)nc12 | inactive | 33.9 | 81.4 | inactive | 198 | inactive
CCOc1cc(/C=N/NC(=O)c2cc(-c3cccnc3)nc3ccccc23)ccc1O | inactive | 33.8 | 80.2 | inactive | 188 | inactive
Cc1cc2nc3c(=O)[nH]c(=O)[nH]c3nc2c([N+](=O)[O-])c1N | inactive | 35 | 75.6 | inactive | 192 | inactive
COc1cc(/C=N/Nc2nncn2/N=C/c2ccc(O)c(OC)c2)ccc1O | inactive | 30.7 | 68.3 | inactive | 147 | inactive

SMILES | outcome [1] | fluorescence, percent of control (lower = inhibition) [2] [%] | GTP binding, percent of control [3] [%] | outcome [4] | GTP binding signal, raw median fluorescence (lower = inhibition) (MCF (arbitrary fluorescence units)) [5] | outcome [6]
CSc1ccc(/C=N/NC(=O)c2cc(O)cc(O)c2)cc1 | inactive | 33.1 | 58.6 | inactive | 160 | inactive
Cc1cc(C(F)(F)F)c(C#N)c(SCC(=O)Nc2nc3ccccc3s2)n1 | inactive | 89.9 | 105 | inactive | 188 | inactive
Cc1cccc(S(=O)(=O)c2c(N)n(/N=C/c3cccnc3)c3nc4ccccc4nc23)c1 | inactive | 81.3 | 51.7 | inactive | 135 | inactive
CSc1ncccc1C(=O)OCC(=O)N1CCOCC1 | inactive | 84.4 | 160 | inactive | 170 | inactive
O=C1c2ccccc2C(=O)N1CCCCN(C(=O)c1cc2ccccc2oc1=O)c1ccc(Cl)cc1 | inactive | 51.3 | 60.9 | inactive | 210 | inactive
NOC(=O)c1cccnc1SCCc1ccccc1 | inactive | 45.9 | 125 | inactive | 63 | inactive
Nc1ccc2c(c1)C(=O)C(=O)c1ccccc1-2 | inactive | 22.1 | 57.5 | inactive | 73.8 | inactive
Cc1n[nH]c(=S)c2nn(-c3ccccc3)c(C)c12 | inactive | 47.4 | 63.6 | inactive | 188 | inactive
COc1cccc(-n2nc3c(-n4ncc(C#N)c4N)nnc(C)c3c2C)c1 | inactive | 54.8 | 64.6 | inactive | 212 | inactive
COc1cc2[nH]c(=S)nc(NCc3ccccn3)c2cc1OC | inactive | 31.9 | 71.7 | inactive | 176 | inactive
Cc1cc(NS(=O)(=O)c2ccc(Nc3nc(-c4sc(N)nc4C)cs3)cc2)no1 | inactive | 23.8 | 58.3 | inactive | 122 | inactive
COc1ccc(OC)c(C(C(=O)NCc2ccco2)N(C(=O)Cn2nnc3ccccc32)C2CC2)c1 (configuration not stated) | inactive | 47.2 | 58 | inactive | 0 | inactive
NC1=NC(=O)/C(=C\c2ccc(O)c([N+](=O)[O-])c2)S1 | inactive | 26.8 | 58.3 | inactive | 116 | inactive
O=C(O)c1cc(-c2ccc(/C=C3/SC(=S)N(Cc4ccccc4)C3=O)o2)ccc1Cl | inactive | 31.5 | 61.5 | inactive | 154 | inactive
S=C(NCCc1ccccc1)N1CCn2cccc2C1c1cccnc1 (configuration not stated) | inactive | 28 | 63.3 | inactive | 227 | inactive
O=C(/C=C/c1ccccc1)NC(NC(=S)Nc1ccc(C(=O)O)cc1)C(Cl)(Cl)Cl (configuration not stated) | inactive | 35.2 | 78.3 | inactive | 178 | inactive
O=c1[nH]c2ccc(S(=O)(=O)NCc3ccccc3)cc2[nH]1 | inactive | 38.1 | 84.5 | inactive | 218 | inactive
Cc1nnc(OC(C)C)c2nn(-c3ccccc3F)c(C)c12 | inactive | 55.1 | 69.3 | inactive | 0 | inactive
CCC(=O)N=C1SC2CS(=O)(=O)CC2N1c1cccc(OC)c1 (configuration not stated) | inactive | 89 | 162 | inactive | 180 | inactive
